Records with an inconclusive call do not appear. A call without a number means that no potency is given here. Unmarked numbers belong to inactive results. Activity calls are given as the source filed them. The call rests on the fitted dose curve; in most records, active means well fitted cell-killing curve with a large enough effect in the repeat runs; inconclusive means weak or mixed curves, or effect the other way; inactive means flat fitted curve, though single readings scatter.
Assay: qHTS assay to identify small molecule antagonists of the androgen receptor (AR) signaling pathway using the MDA cell line - cell viability counter screen (AID 743041; further: nearly all actives have a fitted effect of over 45% in size)
Conditions: MDA-kb2 viability, CellTiter-Fluor, 16 h, cells co-treated with R1881 androgen agonist; series mostly up to 70.3 µM
Description: National Center for Advancing Translational Sciences [NCATS]
NIH Chemical Genomics Center [NCGC]
U.S. Environmental Protection Agency [EPA]
National Institutes of Environmental Health Sciences [NIEHS]
National Toxicology Program [NTP]
U.S. Food and Drug Administration [FDA]
Androgen receptor (AR), a nuclear hormone receptor, plays a critical role in AR-dependent prostate cancer and other androgen related diseases. Endocrine disrupting chemicals (EDCs) and their interactions with steroid hormone receptors like AR may cause disruption of normal endocrine function as well as interfere with metabolic homeostasis, reproduction, developmental and behavioral functions. To identify the compounds that inhibit AR signaling, MDA-kb2 AR-luc cell line (from ATCC, deposited by Wilson et al.) was used to screen the Tox21 10K compound library. MDA-kb2 AR-luc cell line is human breast carcinoma cell line that was stably transfected with a luciferase reporter gene under control of the MMTV promoter containing response elements for both androgen receptor (AR) and glucocorticoid receptor (GR). The cytotoxicity of the Tox21 compound library against the MDA-kb2 AR-luc cell line was tested in parallel by measuring the cell viability using CellTiter-Fluor assay (Promega, Madison, WI) in the same wells.
Tox21 Assay Protocol Summary:
MDA-kb2 AR-luc cells were dispensed at 3,000 cells/4 uL/well of culture medium into white wall/solid-bottom 1536-well plates using a Multidrop Combi (ThermoFisher Scientific, Waltham, MA) dispenser. After the assay plates were incubated at a 37C and 0% CO2 for 5 hr, 23 nL of compounds dissolved in DMSO, positive controls or DMSO only was transferred to the assay plate by a Pintool station (Kalypsys, San Diego, CA), followed by addition of 1 uL of agonist (R1881) in culture medium using a Bioraptr Flying Reagent Dispenser (FRD) workstation (Beckman Coulter, Indianapolis, IN, USA). The plates were incubated at a 37C and 0% CO2 for 16 h. After 15.5 h incubation, 1uL of CellTiter-Fluor reagent (Promega) was added using a Bioraptr FRD to each plate for measuring cytotoxicity. The fluorescence intensity was quantified on a ViewLux plate reader (PerkinElmer, Shelton, CT) following 30 min incubation at 37C and 0% CO2.

Which Potency does the source give for Cc1c(-c2ccccc2)oc2c(C(=O)OCCN3CCCCC3)cccc2c1=O here?
The Potency was “inactive”.

For NC(Cc1ccc(F)cc1)C(=O)O (stereo not given), which viability change, negative = cytotoxic is on record?
The viability change, negative = cytotoxic was -1.4% [at 8.47 µM].

Which Potency does the source give for O=CCCc1ccccc1 here?
The Potency was “inactive”.

Which Potency does the source give for CC(C)=CCCC(C)CCOC=O (stereo not given) here?
Its Potency is “inactive”.

For COc1ccccc1N1CCN(CCCNc2cc(=O)n(C)c(=O)n2C)CC1, which Potency is on record?
The Potency was “inactive”.

For O=c1oc2c(O)c(O)cc3c(=O)oc4c(O)c(O)cc1c4c23, which Potency is on record?
Its Potency is “inactive”.

For CCOC(=O)[C@H](CCc1ccccc1)N[C@@H](C)C(=O)N1Cc2cc(OC)c(OC)cc2C[C@H]1C(=O)O, which Potency is on record?
The Potency was “inactive”.

Which Potency does the source give for CC(C)(CO)[C@@H](O)C(=O)NCCC(=O)O here?
Its Potency is “inactive”.

For CCN(O)CC, which Potency is on record?
Its Potency is “inactive”.

For CC(C)OC(C)C, which Potency is on record?
The Potency was “inactive”.

Which Potency does the source give for CC(C)CC(=O)OCc1ccccc1 here?
Its Potency is “inactive”.

With CN1CCN(C2=Nc3cc(F)ccc3Cc3ccccc32)CC1 as the compound, how does the Potency read?
The Potency was “inactive”.

For CCOC(=O)C1CC(=O)C(=C(O)C2CC2)C(=O)C1 (stereo not given), which Potency is on record?
Its Potency is “inactive”.

With CN1CCC[C@@H]1Cc1c[nH]c2ccc(CCS(=O)(=O)c3ccccc3)cc12 as the compound, how does the Potency read?
The Potency was “inactive”.

For OCCN(CCO)CCN(CCO)CCO, which Potency is on record?
The Potency was “inactive”.

With CN(C)Cc1ccccc1 as the compound, how does the Potency read?
Its Potency is “inactive”.

Which Potency does the source give for CCCCNc1cc(C(=O)O)cc(S(N)(=O)=O)c1Oc1ccccc1 here?
Its Potency is “inactive”.

With O=C(CC(=O)C(F)(F)F)c1ccccc1 as the compound, how does the Potency read?
Its Potency is “inactive”.

Which Potency does the source give for CC/C=C\CCOC(=O)CCCCC here?
The Potency was “inactive”.

With C=CC(C)(O)CC/C=C(\C)CCC=C(C)C (stereo not given) as the compound, how does the Potency read?
The Potency was “inactive”.

Which Potency does the source give for CC(C)C(=O)OC/C=C/c1ccccc1 here?
Its Potency is “inactive”.

For O=C1CCCc2ccccc21, which Potency is on record?
The Potency was “inactive”.

Which Potency does the source give for O=Cc1ccc(F)c(Br)c1 here?
The Potency was “inactive”.

Which Potency does the source give for Cc1cc(NS(=O)(=O)c2ccc(N)cc2)nc(C)n1 here?
The Potency was “inactive”.

With CC(C)(C)c1ccc(OC(=O)c2ccccc2O)cc1 as the compound, how does the Potency read?
The Potency was “inactive”.

With CCN(CC)CCNC(=O)COc1ccc(Cl)cc1 as the compound, how does the Potency read?
The Potency was “inactive”.

For Cc1c(N)cccc1N, which Potency is on record?
Its Potency is “inactive”.

With CCC/C=C/CO as the compound, how does the Potency read?
Its Potency is “inactive”.

Which Potency does the source give for Clc1cccc(-c2cc(Cl)cc(Cl)c2)c1 here?
The Potency was “inactive”.

For CCOC(=O)c1ccccc1O, which Potency is on record?
The Potency was “inactive”.

With Cc1ccc([N+](=O)[O-])c(N)c1 as the compound, how does the Potency read?
Its Potency is “inactive”.

Which Potency does the source give for Cc1ccsc1C(=CCCN1CCC[C@@H](C(=O)O)C1)c1sccc1C here?
The Potency was “inactive”.

Which Potency does the source give for FC(F)(F)C(Cl)(Cl)Cl here?
Its Potency is “inactive”.

For FC(F)(F)c1ccccc1, which Potency is on record?
The Potency was “inactive”.

Which Potency does the source give for O=c1[nH]c(=O)n([C@H]2C[C@H](O)[C@@H](CO)O2)cc1C(F)(F)F here?
The Potency was “inactive”.

Which Potency does the source give for O=[N+]([O-])c1nccn1CO[C@@H](CO)[C@H](O)CO here?
Its Potency is “inactive”.

Which Potency does the source give for CCOc1ccc(OCC)c(Cl)c1 here?
Its Potency is “inactive”.

Which Potency does the source give for OC[C@H]1O[C@@H](O[C@H]2[C@H](O)[C@@H](O)[C@H](O)O[C@@H]2CO)[C@H](O)[C@@H](O)[C@H]1O here?
Its Potency is “inactive”.

With CC(=O)N(CC(O)CN(C(C)=O)c1c(I)c(C(=O)NCC(O)CO)c(I)c(C(=O)NCC(O)CO)c1I)c1c(I)c(C(=O)NCC(O)CO)c(I)c(C(=O)NCC(O)CO)c1I (stereo not given) as the compound, how does the Potency read?
The Potency was “inactive”.

For CCC1(C)NC(=O)NC1=O (stereo not given), which Potency is on record?
The Potency was “inactive”.

From PubChem BioAssay (Tox21)
